Measurements from PubChem BioAssay AID1159580 (chemical genetic matrix, 2015).
Several values for one entry are separate records, joined by “and”; a condition that tells them apart may be missing. Identical values can stand only once. The campaign covered roughly 5,500 compounds. About 2,000 (36%) were called active. About 18% were inconclusive and are not listed. Rule as the data show it: active = normalized growth mostly below about 0.91 (no sharp cut-off); inconclusive = no clear call, values can overlap the other calls; inactive = mostly above about 0.92. The list shows a part of the results.

Assay: chemical genetic growth profiling, strain panel (AID 1159580);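 also: tested at 20 µM; growth read once vehicle control cultures reached saturation at 30 °C; 1 = growth at the plate median or of vehicle wells; lower values mean less growth of the strain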
Settings: S. cerevisiae deletion strains, growth OD

Measured: normalized growth

COc1ccc2c(=O)c(CC(=O)O)coc2c1
inactive: locus YAL021C, strain ccr4, stronger effect = lower value 1.01 | locus YAL026C, strain drs2, stronger effect = lower value 0.984 | locus YAL030W, strain snc1, stronger effect = lower value 0.983 | locus YBL061C, strain skt5, stronger effect = lower value 0.989 | locus YBR009C, strain hhf1, stronger effect = lower value 0.987 | locus YBR021W, strain FUR4, stronger effect = lower value 1.02 | locus YBR023C, strain chs3, stronger effect = lower value 0.999 | locus YBR171W, strain sec66, stronger effect = lower value 0.956 | locus YBR229C, strain ROT2, stronger effect = lower value 1 | locus YBR231C, strain swc5, stronger effect = lower value 0.972 | locus YBR279W, strain paf1, stronger effect = lower value 0.997 | locus YCL011C, strain gbp2, stronger effect = lower value 0.995 | locus YCL016C, strain dcc1, stronger effect = lower value 1.04 | locus YCL029C, strain bik1, stronger effect = lower value 1 | locus YCL061C, strain MRC1, stronger effect = lower value 1 | locus YCL069W, strain vba3, stronger effect = lower value 0.975 | locus YCR088W, strain abp1, stronger effect = lower value 0.971 | locus YDL005C, strain med2, stronger effect = lower value 0.985 | locus YDL035C, strain GPR1, stronger effect = lower value 1.03 | locus YDL040C, strain nat1, stronger effect = lower value 0.979 | locus YDL074C, strain BRE1, stronger effect = lower value 1.05 | locus YDL101C, strain DUN1, stronger effect = lower value 0.987 | locus YDL134C, strain PPH21, stronger effect = lower value 1.01 | locus YDL185W, strain tfp1, stronger effect = lower value 0.984 | locus YDL192W, strain arf1, stronger effect = lower value 1.01 | locus YDR001C, strain nth1, stronger effect = lower value 0.995 | locus YDR069C, strain doa4, stronger effect = lower value 0.953 | locus YDR101C, strain arx1, stronger effect = lower value 1.04 | locus YDR137W, strain rgp1, stronger effect = lower value 1 | locus YDR159W, strain sac3, stronger effect = lower value 0.926 | locus YDR162C, strain NBP2, stronger effect = lower value 1.05 | locus YDR195W, strain ref2 0.964 | locus YDR297W, strain sur2, stronger effect = lower value 0.965 | locus YDR318W, strain mcm21, stronger effect = lower value 0.991 | locus YDR334W, strain swr1, stronger effect = lower value 0.968 | locus YDR335W, strain msn5, stronger effect = lower value 0.987 | locus YDR388W, stronger effect = lower value 1 | locus YDR392W, strain spt3, stronger effect = lower value 0.939 | locus YDR502C, strain sam2, stronger effect = lower value 0.991 | locus YEL003W, strain gim4, stronger effect = lower value 0.98 | locus YEL037C, strain rad23, stronger effect = lower value 0.977 | locus YEL061C, strain CIN8 (second series), stronger effect = lower value 0.973 | locus YEL061C, strain CIN8, stronger effect = lower value 1.01 | locus YER015W, strain faa2, stronger effect = lower value 0.976 | locus YER016W, strain bim1, stronger effect = lower value 0.986 | locus YER110C, stronger effect = lower value 0.976 | locus YER111C, strain swi4, stronger effect = lower value 0.981 | locus YER155C, strain BEM2 (second series), stronger effect = lower value 0.981 | locus YER155C, strain BEM2, stronger effect = lower value 0.989 | locus YER167W, strain BCK2, stronger effect = lower value 1.01 | locus YFR010W, strain ubp6, stronger effect = lower value 0.969 | locus YGL078C, strain dbp3, stronger effect = lower value 0.96 | locus YGL086W, strain mad1, stronger effect = lower value 1.02 | locus YGL167C, strain pmr1, stronger effect = lower value 0.992 | locus YGL173C, strain kem1, stronger effect = lower value 0.982 | locus YGL227W, strain vid30, stronger effect = lower value 0.984 | locus YGL240W, strain doc1, stronger effect = lower value 0.951 | locus YGL248W, strain PDE1, stronger effect = lower value 1.01 | locus YGL253W, strain hxk2, stronger effect = lower value 0.961 | locus YGR078C, strain PAC10, stronger effect = lower value 1.01 | locus YGR135W, strain pre9, stronger effect = lower value 0.949 | locus YGR252W, strain gcn5, stronger effect = lower value 0.987 | locus YHR013C, strain ard1, stronger effect = lower value 1.02 | locus YHR027C, strain rpn1, stronger effect = lower value 0.969 | locus YHR030C, strain SLT2, stronger effect = lower value 1.01 | locus YHR079C, strain IRE1 (second series), stronger effect = lower value 0.984 | locus YHR079C, strain IRE1, stronger effect = lower value 0.991 | locus YHR094C, strain hxt1, stronger effect = lower value 0.983 | locus YHR129C, strain ARP1, stronger effect = lower value 1 | locus YHR142W, strain chs7, stronger effect = lower value 0.995 | locus YHR200W, strain rpn10, stronger effect = lower value 1.01 | locus YIL066C, strain RNR3, stronger effect = lower value 1 | locus YIL073C, strain SPO22, stronger effect = lower value 0.974 | locus YIL125W, strain kgd1, stronger effect = lower value 1 | locus YIR030C, strain dcg1, stronger effect = lower value 1 | locus YJL092W, strain hpr5, stronger effect = lower value 0.974 | locus YJL095W, strain BCK1 (second series), stronger effect = lower value 0.962 | locus YJL095W, strain BCK1, stronger effect = lower value 1.01 and 1.02 | locus YJL115W, strain asf1, stronger effect = lower value 0.984 | locus YJL129C, strain trk1, stronger effect = lower value 0.996 | locus YJL134W, strain LCB3, stronger effect = lower value 0.999 | locus YJL154C, strain vps35, stronger effect = lower value 0.987 | locus YJL164C, strain tpk1, stronger effect = lower value 1.01 | locus YJL166W, strain qcr8, stronger effect = lower value 0.973 | locus YJL168C, strain set2, stronger effect = lower value 0.987 | locus YJL187C, strain SWE1 (second series), stronger effect = lower value 0.993 | locus YJL187C, strain SWE1, stronger effect = lower value 0.977 | locus YJR043C, strain POL32, stronger effect = lower value 1.05
